Screening data (PubChem)
TEAD-YAP inh – TEAD-YAP interaction inhibition; 640,000 tested, 1.4% active; inhibition, % at 9.12 µM; HEK-TIYL cells, TEAD-Gal4/YAP UAS-luciferase luminescence; in the data active means inhibition above about 32%
MITF inh – human MITF inhibition, primary screen; O75030; AlphaScreen MITF homodimerization, bead proximity signal; inhibition, % at 2.6 µM; 650,000 tested, 0.91% active; AID 1259374; in the data active means inhibition above about 50%
FBW7 act – activators of human E3 ligase FBW7; Q969H0; AlphaScreen FBW7–phospho-cyclin E peptide binding, activator screen; normalized activity (activation), % at 26.1 µM; 650,000 tested, 0.13% active; AID 1259310; in the data active means normalized activity above about 1.9%;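 further: purified mutant Fbw7 with reduced substrate affinity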
Target sequence (Q969H0 whole entry, looked up): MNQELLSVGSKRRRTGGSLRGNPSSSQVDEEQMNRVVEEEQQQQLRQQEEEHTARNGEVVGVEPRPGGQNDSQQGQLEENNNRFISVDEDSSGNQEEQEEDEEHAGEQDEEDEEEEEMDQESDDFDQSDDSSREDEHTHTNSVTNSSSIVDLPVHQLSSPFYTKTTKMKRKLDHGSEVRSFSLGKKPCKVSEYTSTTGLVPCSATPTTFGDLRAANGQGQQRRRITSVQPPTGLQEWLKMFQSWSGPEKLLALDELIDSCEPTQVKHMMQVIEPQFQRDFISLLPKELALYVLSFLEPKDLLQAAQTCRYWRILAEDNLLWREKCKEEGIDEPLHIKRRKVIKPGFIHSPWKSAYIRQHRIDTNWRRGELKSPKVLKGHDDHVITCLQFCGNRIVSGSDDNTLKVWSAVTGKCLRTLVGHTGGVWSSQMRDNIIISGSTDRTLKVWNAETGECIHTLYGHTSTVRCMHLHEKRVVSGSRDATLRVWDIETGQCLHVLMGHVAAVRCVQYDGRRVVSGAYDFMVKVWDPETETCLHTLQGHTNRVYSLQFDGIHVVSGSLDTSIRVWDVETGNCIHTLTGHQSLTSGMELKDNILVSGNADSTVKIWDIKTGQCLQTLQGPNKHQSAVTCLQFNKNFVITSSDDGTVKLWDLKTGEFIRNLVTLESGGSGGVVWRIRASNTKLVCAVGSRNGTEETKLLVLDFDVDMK
GPR151 activ – activators of human GPR151; AID 1508602; activation, % at 11.2 µM; PathHunter beta-arrestin GPR151 cells, luminescence; 650,000 tested, 1% active; in the data active means activation above about 4.9%
Of the large screens only hits and unclear results are named; the others gave an inactive call. This is a sample that favours compounds with a hit; in the whole collection about 3.4% have one here.

Cc1nc2c(ccc3nc(NC(=O)C4=COCCO4)sc32)s1	TEAD-YAP inh 78.6
CCC(=O)NC(c1nnc2n1CCN(Cc1ccc(F)cc1F)CC2)C(C)C (stereo not drawn)	none
COc1cccc(C2NC(=O)NC(C)=C2C(=O)Nc2ccc(F)cc2)c1OC (stereo not drawn)	TEAD-YAP inh 43
COc1ccc(C2C=C(c3ccc(OC)c(OC)c3)Nc3ncnn32)c(OC)c1 (stereo not drawn)	none
CN(C)c1ccc(N=Cc2sc3ccccc3c2O)cc1	TEAD-YAP inh 76
Cc1cc2nc(N3CCCN(Cc4c(C)nc5sccn45)CC3)nc(C)c2cc1C	TEAD-YAP inh 32
O=c1c(CN2CCN(Cc3ccc4c(c3)OCO4)CC2)coc2ccccc12	TEAD-YAP inh 57.1
CC(NC(=O)/C(C#N)=C/c1ccccc1F)c1ccccc1 (stereo not drawn)	none
COC(=O)C(CCSC)NC(=O)C1CCN(c2nc(C)c3ccc(C)cc3n2)CC1 (stereo not drawn)	none
CC(C)CC(=O)Nc1ccc(-c2nc3cccnc3s2)cc1	TEAD-YAP inh 54
CCN(CC)c1ccc2c(c1)OC(N)=C(C#N)C2c1ccccc1 (stereo not drawn)	FBW7 act 3.4
Cc1sc(NC(=O)c2ccco2)c(C(c2cccnc2)N2CCN(c3ccccc3F)CC2)c1C (stereo not drawn)	TEAD-YAP inh 37
CN1CCN(c2ncn(-c3ccc(Nc4ncc(F)c(-c5cc(F)cc(N6CCOCC6)c5)n4)cc3)n2)CC1	TEAD-YAP inh 77
O=C(Nc1c2c(nn1-c1ccc(F)cc1)CS(=O)C2)c1c(F)cccc1F (stereo not drawn)	none
COc1cccc(C(=O)N[C@H]2C[C@H]3C(=O)N[C@H](CO)C(=O)N3C2)c1	none
CC1(c2ccccc2Cl)NC(=O)N(Cc2ccccc2C#N)C1=O (stereo not drawn)	none
Cn1c(=O)c2c(SCC(=O)Nc3nccs3)nc(-c3ccco3)nc2n(C)c1=O	none
C[n+]1ccccc1/C=C1\Sc2ccccc2N1CCCS(=O)(=O)O	FBW7 act 2.5
Cc1ccc2nc(N3CCN(C=O)CC3)nc(-c3ccccc3)c2c1	FBW7 act 2.1
Cc1ccc(CN[C@H]2C[C@H]3C(=O)N[C@@H](CO)C(=O)N3C2)c(C)c1	none
c1ccc(Nc2nc(N3CCCCC3)c3ccccc3n2)cc1	TEAD-YAP inh 41.9
CCOC(=O)C1=C(C)NC(=S)NC1c1cccc(OC)c1OC (stereo not drawn)	none
COc1ccc(CCNC(=O)c2ccc3nc(-c4cccs4)sc3c2)cc1	none
COc1ccccc1C(=O)NC(=S)NNC(=O)c1ccccc1C	none
COc1ccc(NC(=O)c2cc([N+](=O)[O-])ccc2Cl)cc1	TEAD-YAP inh 34.5
O=C1NC(=O)N(Cc2ccco2)C(=O)/C1=C\C=C\c1ccccc1	MITF inh 54.1
CC(C)[C@@H](CO)Nc1ccc2ncc(-c3ccc(N(C)C)cc3)n2n1	none
c1cncc(CNc2nc(NCCN3CCOCC3)c3ncn(C4CCCCC4)c3n2)c1	none
O=C(Nc1ccc(S(=O)(=O)N2CCCCC2c2cccnc2)cc1)c1ccc([N+](=O)[O-])cc1 (stereo not drawn)	TEAD-YAP inh 36.4
CC(=O)c1ccc(C(=O)Nc2ccccc2-c2nc3ccccc3[nH]2)cc1	none
Cn1ccnc1C1(O)CCN(C(=O)Nc2ccccc2Cl)CC1	none
Nc1ccc(-c2nc3cccnc3s2)cc1	TEAD-YAP inh 34
Cc1ccc2oc(-c3ccc(NS(=O)(=O)c4ccccc4)cc3)nc2c1	none
NC(=O)c1ccc(-c2nc(NCCCN3CCCC3=O)c3ncn(-c4ccccc4)c3n2)cc1	TEAD-YAP inh 55
Cc1nc2cc(N3CCN(C)CC3)c(NC(=O)C3CC3)cc2c(=O)n1Cc1ccccc1	TEAD-YAP inh 34.3
O=c1/c(=C/c2cccnc2)sc2n1CN(c1ccccc1)CN=2	none
CN(C)CCNC(=O)c1cccn2c(=O)c3cc4ccccc4cc3nc12	TEAD-YAP inh 71
CCSCCOC(=O)c1[nH]c2c(c1C)C(=O)CC(c1cccs1)C2 (stereo not drawn)	TEAD-YAP inh 55.0
O=C(Nc1ccc(NC(=O)c2ccco2)cc1)c1cccc([N+](=O)[O-])c1	none
CCN(CC(=O)Nc1ccc(OC)cc1)CC(=O)NC(C)(C)C	none
COc1ccc(CC(=O)N2CCC(c3nc(C)ncc3-c3ccncc3)CC2)cc1	FBW7 act 2.4
COc1ccc(-c2cnn3ccc(NCCO)nc23)cc1OC	TEAD-YAP inh 57
COc1cccc(/C=c2/sc3nc4ccccc4n3c2=O)c1	TEAD-YAP inh 50
CCOc1cc(C2C(C(=O)OCCOC)=C(C)NC3=C2C(=O)CC(c2cccs2)C3)ccc1O (stereo not drawn)	none
C#CC(O)(c1ccc(OC)cc1OC)c1ccc(OC)cc1OC	TEAD-YAP inh 33.4
CC1CN(C(=O)Cn2c(C(F)(F)F)nc3ccccc32)CC(C)O1 (stereo not drawn)	none
COc1ccccc1NC(=O)Cn1cnc2sc(C(=O)NC3CCCC(C)C3C)c(C)c2c1=O (stereo not drawn)	FBW7 act 2.0
Cc1ccc(S(=O)(=O)Nc2ccc(Br)cc2)cc1[N+](=O)[O-]	none
COC(=O)c1ccc(Cl)c(NS(=O)(=O)c2ccc(C)cc2)c1	TEAD-YAP inh 57
Cc1cccc(C)c1-n1c(=S)sc2c(=O)n(-c3ccccc3)c(SCc3ccccc3F)nc21	TEAD-YAP inh 46
CC1(C)c2ssc(=S)c2-c2ccccc2N1C(=O)C1CC1	none
COCCNc1nn2c(=O)c3c(C)c(C)sc3nc2c2ccccc12	none
COc1ccc(CNc2nc(C)c(-c3ccn(CCO)n3)s2)c(OC)c1OC	none
COc1ccc(S(=O)(=O)N2CCC(c3nc4ccccc4[nH]3)CC2)cc1C	none
O=C(Nc1cccc(C(F)(F)F)c1)c1cc([N+](=O)[O-])ccc1Cl	TEAD-YAP inh 51.6
O=C(CN1CCC(Cn2cnc3ccccc32)CC1)Nc1nc2ccc(F)cc2s1	TEAD-YAP inh 56
COc1ccc(-n2ncc3c(Nc4ccc(OC)c(Cl)c4)ncnc32)cc1	TEAD-YAP inh 54
OCCCNc1ccc2ncc(-c3ccccc3)n2n1	TEAD-YAP inh 43
OCCN1CCN(Cc2c3ccccc3cc3ccccc23)CC1	none
CC(=O)NC(c1cccc(Cl)c1)c1cc(Cl)c2cccnc2c1O (stereo not drawn)	TEAD-YAP inh 36
CCc1nc(-n2nc(C)cc2N)c2c3c(sc2n1)CCC3	none
CCN1CCN(CCOc2ccc3ccccc3c2)CC1	none
CCOC(=O)c1csc2c1CCC/C2=N/O	TEAD-YAP inh 51
Oc1ccc(CCNc2nc(Nc3ccc4ncccc4c3)nc3c2ncn3-c2ccsc2)cc1	TEAD-YAP inh 56.1
O=C(Cn1cnc2c(nnn2-c2ccccc2)c1=O)Nc1ccc2c(c1)OCCO2	none
COc1ccc(S(=O)(=O)Oc2cc(C=O)ccc2OC)cc1	TEAD-YAP inh 50
CC(C(=O)NC1CCCCC1)N1C(=O)CC(C)(C)Sc2ccccc21 (stereo not drawn)	none
O=C(NCCOc1ccccc1)c1ccc2nc(-c3cccs3)sc2c1	none
O=C(Cc1ccc(F)cc1)Nc1cc(-n2ccnc2-c2ccccc2)ccn1	TEAD-YAP inh 39
COc1cccc(NC(=O)CNC(=O)c2nn(-c3ccc(OC)c(OC)c3)c(=O)c3ccccc23)c1	TEAD-YAP inh 34.3
Cc1cccc(C)c1-n1c(SCc2ccccc2F)nc2c(sc(=S)n2-c2c(C)cccc2C)c1=O	TEAD-YAP inh 41
